# Many of the other results were omitted from the sample, so hits are more common in it than they were.
# FECH block = human FECH heme synthesis enzyme inhibition | P22830 | purified FECH, Ni-mesoporphyrin absorbance 550 nm | calls only at 10 µM (by protocol) | 20,000 compounds, 3.3% hits;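 active = enzyme reaction rate more than 3 SD below the solvent-only control wells on the same plate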;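 also: lower slope than DMSO wells means FECH inhibition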
# Target sequence (P22830 whole entry, looked up): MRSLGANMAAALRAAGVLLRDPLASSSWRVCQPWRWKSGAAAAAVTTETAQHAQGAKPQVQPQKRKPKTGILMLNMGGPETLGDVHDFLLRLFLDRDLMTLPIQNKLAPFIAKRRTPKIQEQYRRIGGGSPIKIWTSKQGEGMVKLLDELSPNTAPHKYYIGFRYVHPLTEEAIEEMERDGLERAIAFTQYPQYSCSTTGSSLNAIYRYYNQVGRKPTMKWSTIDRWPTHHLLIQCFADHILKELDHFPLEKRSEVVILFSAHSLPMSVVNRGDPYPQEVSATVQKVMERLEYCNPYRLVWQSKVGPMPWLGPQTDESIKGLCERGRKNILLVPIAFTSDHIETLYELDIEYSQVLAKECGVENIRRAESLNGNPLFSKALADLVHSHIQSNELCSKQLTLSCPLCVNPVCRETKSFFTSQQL
# * hit, by the source's call; i = inactive; + = active, no number.
SMILES,FECH block
Cc1oc(-c2ccc(OC(C)C)cc2)nc1CSc1nc(-c2cccnc2)cc(=O)[nH]1,i
CCc1nc2nc(C)c(NC(=O)Nc3ccc(F)c(Cl)c3)c(=O)n2[nH]1,i
CCOc1ccc(N(Cc2nc3nc(C)cc(C)n3n2)C(=O)c2ccccc2C)cc1,i
COc1ccc(-n2c(CN3CCN(S(=O)(=O)c4cc(F)cc(F)c4)CC3)nc3cccnc32)cc1,i
Cc1cccc(N2CCN(c3ncc(NS(=O)(=O)c4ccccc4C)cc3C(=O)O)CC2C)c1 (centres undefined),i
CCC(=O)Nc1nc2n(n1)C(c1ccc(Cl)cc1)C=C(c1ccc(Cl)cc1)N2 (centres undefined),i
COc1cccc(-c2noc(CSCC(=O)N3CCc4ccccc43)n2)c1,i
CCOC(=O)c1cnn2cc(CN(C)C3CCCc4ccccc43)cnc12 (centres undefined),i
COCCNC(=O)c1nc[nH]c1C(=O)NCc1ccccc1,+
Cc1nccn1CC1CCCN(Cc2ccc(-c3ccn[nH]3)s2)C1 (centres undefined),i
Cc1ccc(Cn2c(CNC(=O)c3ccccc3Cl)nc3cccnc32)cc1,i
CNS(=O)(=O)c1ccc(CN(Cc2ccncc2)Cc2ccc(F)cc2)cc1,i
COc1ccc(NC(=O)CN2CCN(Cc3ccccc3C)S2(=O)=O)cc1Cl,i
Cc1ccc(CN2CCN(CC(=O)Nc3ccc(C)c(C)c3)S2(=O)=O)cc1,i
CCNC(=O)C1CCN(C(=O)c2cc(Cn3cnc4ccccc43)[nH]n2)C1 (centres undefined),i
Cc1ccc(F)c(NC(=O)CCC(=O)N(C)Cc2ncc(C)[nH]2)c1,i
CCN(C/C=C/c1ccccc1)C(=O)c1ccc(C(C)=O)s1,i
Cc1cc(=O)n2[nH]c(C3CC3)nc2n1,i
Cc1ccc2c(c1)NC(=O)C2CC(=O)NCCN1CCCOC1=O (centres undefined),i
COc1ccccc1CNC(=O)c1nc[nH]c1C(=O)NCc1cccnc1,+
Cc1cccc(CNC(=O)c2nc(N3CCCC3)c3oc4ccccc4c3n2)c1,i
O=S(=O)(c1ccccc1)N1CCC(n2c(C(F)(F)F)nc3cccnc32)CC1,i
COc1ccc(CNc2nc3nc(CN4CCN(c5ccccc5)CC4)cc(=O)n3[nH]2)cc1,i
CCc1c(C)nc2ncnn2c1Sc1ccccc1NC(=O)c1ccc(F)cc1,+
CCc1cc(Sc2ccccc2NC(=O)c2cccc(F)c2)n2ncnc2n1,i
SMILES,FECH block
CCOc1ccccc1NC(=O)CN1CCCN(Cc2cccc(C)c2)S1(=O)=O,+
O=C(CN1CCCN(Cc2cccc(F)c2)S1(=O)=O)Nc1ccc(F)c(Cl)c1,i
Cc1cccc(-c2nc3nc(CNC(C)C)cc(=O)n3[nH]2)c1,i
COc1ccc(Cl)cc1S(=O)(=O)N1CCC(n2c(C(F)(F)F)nc3cccnc32)CC1,i
Cc1cc(C)n(C2CCN(C(=O)c3cn4c(n3)CNCC4)C2)n1 (centres undefined),i
Cc1cc2nc(CNC(C)CCn3cccn3)[nH]c2cc1C (centres undefined),i
COc1ccc(CNc2nc3nc(CN4CCOCC4)cc(=O)n3[nH]2)cc1,+
CCOC(=O)c1cc2n(n1)CC(C)(C(=O)NCCC(C)C)N(c1cc(OC)cc(OC)c1)C2=O (centres undefined),i
COc1ccc(S(=O)(=O)N2CCN(Cc3nc4cccnc4n3-c3ccccc3)CC2)cc1OC,+
CCc1c(C)nc2ncnn2c1Sc1ccc(NC(=O)Nc2ccc(C)c(Cl)c2)cc1,i
Cc1ccccc1NC(=O)Cn1nc(N2CCN(c3ccc(F)cc3)CC2)ccc1=O,i
Cc1cccc(N(Cc2nc3nc(C)cc(C)n3n2)C(=O)c2ccc(F)cc2)c1,+
CC(=O)Nc1ccc(NC(=O)Cc2csc(NC(=O)Nc3cccc(Cl)c3)n2)cc1,i
Cc1cccnc1C(NC(=O)c1cccc(C#CC(C)(C)O)c1)C1CC1 (centres undefined),i
O=C(NCCCN1CCN(C2CCCCC2)CC1)c1ccc(CN2C(=O)CCn3nccc32)cc1,i
CCN1C(SCC(=O)N2CCN(c3ccccc3F)CC2)=NS(=O)(=O)c2ccccc21,i
NS(=O)(=O)c1ccc(NC(=O)CSc2nc3c(c(=O)[nH]2)CCC3)cc1,i
Cc1cccc(CN(C)Cc2cn[nH]c2-c2ccc(F)cc2)c1O,i
CCc1nc2nc(C)[nH]n2c(=O)c1NC(=O)Nc1cc(C)ccc1OC,i
CCOc1ccc(C(=O)N2CCN(C)C3(CCN(C)CC3)C2)cc1Cl,i
CCOc1ccc(-c2cc(C(=O)Nc3ccc(S(N)(=O)=O)cc3)no2)cc1,+
CCCC(=O)Nc1ccc(Sc2c(CCC)c(C)nc3ncnn23)cc1,+
COc1ccc(NC(=O)Cn2c(C(=O)OC(C)C)cc3ccsc32)cc1,i

# Screening data from PubChem.
